Each structure is given as a SMILES string.

Assay [1] deals with T1, Ephrin type-A receptor 3 (Homo sapiens) (UniProt P29320).
T1 sequence (whole entry): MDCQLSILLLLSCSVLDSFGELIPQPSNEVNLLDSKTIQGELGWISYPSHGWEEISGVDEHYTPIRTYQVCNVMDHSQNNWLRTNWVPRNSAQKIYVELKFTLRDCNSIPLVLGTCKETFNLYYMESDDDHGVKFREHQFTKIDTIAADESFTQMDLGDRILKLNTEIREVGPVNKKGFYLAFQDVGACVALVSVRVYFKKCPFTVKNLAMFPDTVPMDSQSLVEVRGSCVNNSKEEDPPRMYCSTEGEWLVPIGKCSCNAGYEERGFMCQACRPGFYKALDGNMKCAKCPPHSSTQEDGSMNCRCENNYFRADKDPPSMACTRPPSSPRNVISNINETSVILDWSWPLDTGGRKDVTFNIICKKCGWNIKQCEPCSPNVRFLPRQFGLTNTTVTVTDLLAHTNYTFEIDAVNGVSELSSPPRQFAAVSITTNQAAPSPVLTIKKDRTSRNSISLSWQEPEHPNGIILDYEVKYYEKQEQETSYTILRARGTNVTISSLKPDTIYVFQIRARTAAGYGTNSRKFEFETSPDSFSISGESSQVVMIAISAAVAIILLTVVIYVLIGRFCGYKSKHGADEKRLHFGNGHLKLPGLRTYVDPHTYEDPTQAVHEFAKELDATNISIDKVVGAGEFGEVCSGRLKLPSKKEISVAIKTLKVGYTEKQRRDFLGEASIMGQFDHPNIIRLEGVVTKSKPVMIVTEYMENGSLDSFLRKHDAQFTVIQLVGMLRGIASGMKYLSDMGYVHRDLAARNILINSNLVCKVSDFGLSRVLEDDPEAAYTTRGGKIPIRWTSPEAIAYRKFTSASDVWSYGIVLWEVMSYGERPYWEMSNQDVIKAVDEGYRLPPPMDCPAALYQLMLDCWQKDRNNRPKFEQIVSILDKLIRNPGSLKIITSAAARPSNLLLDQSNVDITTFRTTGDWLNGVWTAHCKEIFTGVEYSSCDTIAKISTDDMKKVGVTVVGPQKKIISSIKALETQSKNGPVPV
Particulars: at 10 µM.

The target of assay [2] is Ephrin type-A receptor 4 (Homo sapiens) (UniProt P54764). The note with it: at 1 µM.
For assay [3] the target is unchanged. The note with it: at 10 µM.
Assay [4] has as its target Ephrin type-A receptor 5 (Homo sapiens) (UniProt P54756). The note with it: at 1 µM.
Assay [5] shares this target. Particulars: at 10 µM.
Assay [6] deals with Ephrin type-A receptor 7 (Homo sapiens) (UniProt Q15375). Particulars: at 1 µM.
Assay [7] has the same target. The note with it: at 10 µM.
For assay [8], the target named is T2, Ephrin type-A receptor 8 (Homo sapiens) (UniProt P29322).
T2 sequence (whole entry): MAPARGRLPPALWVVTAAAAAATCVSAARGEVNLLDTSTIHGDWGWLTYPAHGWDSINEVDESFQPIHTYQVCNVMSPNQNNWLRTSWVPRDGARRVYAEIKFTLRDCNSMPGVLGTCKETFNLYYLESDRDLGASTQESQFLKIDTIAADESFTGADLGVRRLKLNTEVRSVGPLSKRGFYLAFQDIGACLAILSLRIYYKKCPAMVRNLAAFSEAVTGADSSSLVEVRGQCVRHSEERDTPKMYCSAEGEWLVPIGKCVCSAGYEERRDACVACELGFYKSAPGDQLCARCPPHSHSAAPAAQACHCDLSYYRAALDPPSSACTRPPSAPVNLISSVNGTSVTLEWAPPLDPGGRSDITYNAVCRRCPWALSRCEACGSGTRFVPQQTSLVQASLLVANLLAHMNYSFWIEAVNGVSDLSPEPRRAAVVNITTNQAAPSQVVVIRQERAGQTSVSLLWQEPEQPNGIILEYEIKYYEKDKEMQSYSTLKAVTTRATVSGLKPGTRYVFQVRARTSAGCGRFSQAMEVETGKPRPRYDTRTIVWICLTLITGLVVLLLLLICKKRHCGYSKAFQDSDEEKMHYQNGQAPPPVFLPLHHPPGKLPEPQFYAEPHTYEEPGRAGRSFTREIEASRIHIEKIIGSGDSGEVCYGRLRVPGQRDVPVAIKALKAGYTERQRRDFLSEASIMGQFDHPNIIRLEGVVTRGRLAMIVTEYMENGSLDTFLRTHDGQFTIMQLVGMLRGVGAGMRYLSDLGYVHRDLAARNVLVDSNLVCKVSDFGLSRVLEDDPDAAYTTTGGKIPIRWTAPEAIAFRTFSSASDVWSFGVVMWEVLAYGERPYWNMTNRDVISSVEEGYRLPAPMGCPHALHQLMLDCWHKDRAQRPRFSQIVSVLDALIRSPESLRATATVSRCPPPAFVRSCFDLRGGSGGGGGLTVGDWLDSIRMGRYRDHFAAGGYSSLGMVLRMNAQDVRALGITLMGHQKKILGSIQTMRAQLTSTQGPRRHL
The note with it: at 1 µM.

Assay [9] deals with T2, Ephrin type-A receptor 8 (Homo sapiens). Particulars: at 10 µM.
The target of assay [10] is T3, Ephrin type-B receptor 1 (Homo sapiens) (UniProt P54762).
T3 sequence (whole entry): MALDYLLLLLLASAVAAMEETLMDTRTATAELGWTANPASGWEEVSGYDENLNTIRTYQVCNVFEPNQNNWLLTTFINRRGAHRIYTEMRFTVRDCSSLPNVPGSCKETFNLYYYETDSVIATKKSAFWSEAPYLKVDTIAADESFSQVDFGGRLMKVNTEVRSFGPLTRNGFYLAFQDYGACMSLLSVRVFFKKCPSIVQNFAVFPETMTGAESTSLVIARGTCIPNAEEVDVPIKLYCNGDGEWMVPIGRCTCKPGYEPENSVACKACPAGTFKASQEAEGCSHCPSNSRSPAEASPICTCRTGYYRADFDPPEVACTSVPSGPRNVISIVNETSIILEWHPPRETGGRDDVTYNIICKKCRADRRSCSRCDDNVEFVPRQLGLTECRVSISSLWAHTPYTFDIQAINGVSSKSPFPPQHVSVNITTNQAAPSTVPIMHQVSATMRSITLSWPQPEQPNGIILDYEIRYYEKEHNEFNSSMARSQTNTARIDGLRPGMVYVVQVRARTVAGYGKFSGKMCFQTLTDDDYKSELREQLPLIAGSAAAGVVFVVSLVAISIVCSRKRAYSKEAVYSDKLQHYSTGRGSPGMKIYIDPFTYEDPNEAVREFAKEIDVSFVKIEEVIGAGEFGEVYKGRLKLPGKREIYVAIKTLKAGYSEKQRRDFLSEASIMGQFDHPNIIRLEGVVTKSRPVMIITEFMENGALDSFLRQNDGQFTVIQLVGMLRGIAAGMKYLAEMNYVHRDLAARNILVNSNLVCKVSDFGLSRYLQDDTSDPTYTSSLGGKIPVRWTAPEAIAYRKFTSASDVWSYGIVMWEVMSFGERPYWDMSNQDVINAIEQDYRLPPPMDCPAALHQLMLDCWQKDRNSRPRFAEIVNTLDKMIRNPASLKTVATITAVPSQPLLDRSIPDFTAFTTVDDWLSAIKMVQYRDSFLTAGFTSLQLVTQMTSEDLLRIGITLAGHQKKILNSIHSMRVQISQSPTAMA
The note with it: at 1 µM.

Chain of Ephrin type-A receptor 7 (Homo sapiens) (Q15375 28-998 limits assumed): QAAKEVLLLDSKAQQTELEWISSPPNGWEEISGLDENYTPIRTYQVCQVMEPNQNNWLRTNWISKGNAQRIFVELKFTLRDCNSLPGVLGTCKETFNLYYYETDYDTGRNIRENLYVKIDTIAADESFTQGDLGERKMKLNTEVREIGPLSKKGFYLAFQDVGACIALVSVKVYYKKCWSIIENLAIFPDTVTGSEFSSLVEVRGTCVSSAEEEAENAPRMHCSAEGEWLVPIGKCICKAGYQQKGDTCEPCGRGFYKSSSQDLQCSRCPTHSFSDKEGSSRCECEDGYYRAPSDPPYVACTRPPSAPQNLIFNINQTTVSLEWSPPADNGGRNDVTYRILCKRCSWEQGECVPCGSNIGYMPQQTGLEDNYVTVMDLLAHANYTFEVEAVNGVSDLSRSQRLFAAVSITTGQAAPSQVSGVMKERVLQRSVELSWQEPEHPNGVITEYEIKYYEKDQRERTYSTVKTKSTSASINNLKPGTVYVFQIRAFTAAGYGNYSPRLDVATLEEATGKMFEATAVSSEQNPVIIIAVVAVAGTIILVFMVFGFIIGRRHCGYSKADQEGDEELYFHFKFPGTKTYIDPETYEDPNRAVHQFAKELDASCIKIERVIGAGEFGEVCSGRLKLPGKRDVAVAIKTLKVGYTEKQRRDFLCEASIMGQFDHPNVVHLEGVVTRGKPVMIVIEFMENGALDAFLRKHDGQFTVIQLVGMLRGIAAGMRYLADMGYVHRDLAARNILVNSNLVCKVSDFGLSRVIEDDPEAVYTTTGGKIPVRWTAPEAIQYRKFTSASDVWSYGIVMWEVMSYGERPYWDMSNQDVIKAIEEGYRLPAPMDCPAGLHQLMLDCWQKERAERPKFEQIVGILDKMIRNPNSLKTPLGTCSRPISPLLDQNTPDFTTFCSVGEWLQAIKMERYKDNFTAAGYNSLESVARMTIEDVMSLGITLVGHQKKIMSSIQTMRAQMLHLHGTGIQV
Chain of Ephrin type-A receptor 4 (Homo sapiens) (P54764 whole entry): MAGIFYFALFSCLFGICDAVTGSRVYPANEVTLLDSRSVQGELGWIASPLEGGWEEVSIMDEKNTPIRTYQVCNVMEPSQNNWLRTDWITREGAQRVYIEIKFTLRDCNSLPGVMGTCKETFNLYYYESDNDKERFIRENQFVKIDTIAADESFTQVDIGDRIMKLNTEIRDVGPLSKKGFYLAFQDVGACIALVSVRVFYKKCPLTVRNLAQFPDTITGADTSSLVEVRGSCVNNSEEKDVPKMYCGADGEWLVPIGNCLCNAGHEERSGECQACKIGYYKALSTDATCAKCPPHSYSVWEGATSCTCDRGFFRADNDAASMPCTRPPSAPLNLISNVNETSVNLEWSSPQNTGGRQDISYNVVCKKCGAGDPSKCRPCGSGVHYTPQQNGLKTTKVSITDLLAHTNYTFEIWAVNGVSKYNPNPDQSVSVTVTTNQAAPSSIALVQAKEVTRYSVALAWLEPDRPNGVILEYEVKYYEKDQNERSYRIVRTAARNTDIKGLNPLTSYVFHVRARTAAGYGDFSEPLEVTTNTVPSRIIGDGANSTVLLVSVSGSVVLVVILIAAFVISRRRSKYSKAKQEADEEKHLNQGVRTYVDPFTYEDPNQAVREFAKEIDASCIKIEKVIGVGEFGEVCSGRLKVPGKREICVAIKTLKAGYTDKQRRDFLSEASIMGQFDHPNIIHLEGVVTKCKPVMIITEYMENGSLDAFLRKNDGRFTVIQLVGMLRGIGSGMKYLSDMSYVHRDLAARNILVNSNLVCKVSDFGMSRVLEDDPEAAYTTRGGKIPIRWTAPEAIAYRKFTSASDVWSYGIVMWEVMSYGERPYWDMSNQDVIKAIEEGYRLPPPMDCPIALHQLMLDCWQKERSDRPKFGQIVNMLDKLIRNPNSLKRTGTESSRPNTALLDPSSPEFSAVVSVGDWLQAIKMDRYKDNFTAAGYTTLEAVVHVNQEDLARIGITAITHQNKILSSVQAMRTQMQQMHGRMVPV
Chain of Ephrin type-A receptor 5 (Homo sapiens) (P54756 whole entry): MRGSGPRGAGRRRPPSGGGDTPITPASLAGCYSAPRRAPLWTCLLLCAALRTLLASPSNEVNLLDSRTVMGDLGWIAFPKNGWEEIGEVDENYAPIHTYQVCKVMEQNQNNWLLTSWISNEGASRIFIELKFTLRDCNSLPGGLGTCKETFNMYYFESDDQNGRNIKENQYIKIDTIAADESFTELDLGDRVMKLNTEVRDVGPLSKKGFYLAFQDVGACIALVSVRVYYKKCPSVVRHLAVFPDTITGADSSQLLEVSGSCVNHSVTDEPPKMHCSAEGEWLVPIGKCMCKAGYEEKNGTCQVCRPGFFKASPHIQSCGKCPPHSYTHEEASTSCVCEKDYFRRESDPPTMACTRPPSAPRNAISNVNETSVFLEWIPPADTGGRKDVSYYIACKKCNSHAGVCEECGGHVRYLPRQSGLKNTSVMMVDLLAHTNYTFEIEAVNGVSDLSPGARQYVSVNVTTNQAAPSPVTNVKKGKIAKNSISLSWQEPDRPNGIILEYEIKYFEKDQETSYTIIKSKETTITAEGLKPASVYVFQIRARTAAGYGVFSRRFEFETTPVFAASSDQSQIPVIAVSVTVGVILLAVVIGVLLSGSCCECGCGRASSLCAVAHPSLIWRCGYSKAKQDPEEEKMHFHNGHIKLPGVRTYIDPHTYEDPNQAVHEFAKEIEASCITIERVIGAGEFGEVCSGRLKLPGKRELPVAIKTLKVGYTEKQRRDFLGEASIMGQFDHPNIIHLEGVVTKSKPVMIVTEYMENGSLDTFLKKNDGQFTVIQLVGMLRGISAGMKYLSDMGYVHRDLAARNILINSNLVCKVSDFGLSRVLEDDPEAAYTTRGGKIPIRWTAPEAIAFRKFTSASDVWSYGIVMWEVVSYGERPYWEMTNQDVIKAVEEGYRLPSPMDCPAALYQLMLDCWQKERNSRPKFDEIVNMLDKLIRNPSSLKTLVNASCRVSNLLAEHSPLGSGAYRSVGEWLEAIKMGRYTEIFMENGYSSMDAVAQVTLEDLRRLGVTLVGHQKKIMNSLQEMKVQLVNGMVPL

For `Nc1cccc(-c2cc3c(Oc4cccc(O)c4)ncnc3[nH]2)c1`, the residual activity (as a rule, what remains of the control signal, in per cent) was 0% in assay [1]; 48% in [2]; 4% in assay [3]; 24% in [4]; 2% in assay [5]; 64% in assay [6]. Also, the residual activity in [7] turned out to be 15%; in [8] it was 30%; in assay [9] it was 6%; in [10] it was 7%.

Values taken from ChEMBL document CHEMBL2218924, “A broad activity screen in support of a chemogenomic map for kinase signalling research and drug discovery” (Biochem J, 2013).
